The nature of test [1]: Nuclear factor erythroid 2-related factor 2/antioxidant responsive element (Nrf2/ARE) small molecule agonists: qHTS cell viability counter screen in human keratinocytes (AID 1919968; active = well fitted curve in the direction sought with a large enough effect in the repeat runs; an effect the other way counts as inactive or inconclusive; note: nearly all actives have a fitted effect of over 55% in size; note: potency is the fitted concentration of half-maximal effect). The method in brief:
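Cells of the KeratinoSens line were plated at 1,500 per well and left for 5 h before compound transfer from DMSO stocks. After a 23 h incubation (37 C, 5% CO2), CellTiter-Fluor was added. Signal was taken as fluorescence intensity 1 h later.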
On the technique in general: In qHTS, concentration-response curves come from the screen itself.

Test [2] in a line: Nuclear factor erythroid 2-related factor 2/antioxidant responsive element (Nrf2/ARE) small molecule agonists: luciferase reporter gene qHTS assay in human keratinocytes (AID 1919969). Note: nearly all actives have a fitted effect of over 35% in size. Note: potency is the fitted concentration of half-maximal effect.
For test [3], the target named is Gonadotropin-releasing hormone receptor (Homo sapiens) (UniProt P30968). Put plainly: Human gonadotropin-releasing hormone receptor (GnRHR) small molecule agonists, calcium flux assay in GnRHR-HEK293 cells (AID 1920063). Note: nearly all actives have a fitted effect of over 35% in size. Put shortly: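 Compounds dissolved in DMSO are pin-transferred onto dye-loaded GnRHR-HEK293 cells, which were seeded 18 h before at 37 C/5% CO2. Calcium signal is read as fluorescence intensity at 1 s intervals for 3 min.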
Sequence of Gonadotropin-releasing hormone receptor (Homo sapiens) (P30968 whole entry, looked up): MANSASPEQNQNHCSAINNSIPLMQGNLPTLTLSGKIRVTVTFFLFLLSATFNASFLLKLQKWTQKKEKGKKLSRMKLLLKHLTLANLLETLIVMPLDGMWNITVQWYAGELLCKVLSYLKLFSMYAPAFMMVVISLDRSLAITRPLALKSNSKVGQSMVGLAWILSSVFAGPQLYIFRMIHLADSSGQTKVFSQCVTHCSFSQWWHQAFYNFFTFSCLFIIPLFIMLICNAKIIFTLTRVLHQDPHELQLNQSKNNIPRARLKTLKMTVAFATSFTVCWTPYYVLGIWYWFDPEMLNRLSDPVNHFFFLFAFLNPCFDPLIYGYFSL

Test [4] has as its target KiSS-1 receptor (Homo sapiens) (UniProt Q969F8). The test can be described thus: Human kisspeptin (KISS1R) small molecule agonists, calcium flux assay in KISS1R-HEK293 cells (AID 1920064; active = well fitted curve in the direction sought with a large enough effect in the repeat runs; an effect the other way counts as inactive or inconclusive). The method in brief:
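Cell line: HEK293, stable human KISS1R. Dye loading 1 h at 37 C after 18 h culture. Read: kinetic fluorescence, 480/540 nm, 3 min at 1 s intervals.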

Test [5] can be described thus: G protein-coupled receptor (GPCR) small molecule agonists, calcium flux assay: HEK293 wild type cell line counter screen (AID 1920065). Put shortly: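 Tox21 10K compounds, 15 concentrations each in triplicate, pin-transferred in DMSO onto dye-loaded cells; kinetic read at 480/540 nm for 3 min, 1 s intervals.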
Background: A change in cytosolic calcium serves as a functional read-out for many receptors and channels.

A short description of test [6]: p53 small molecule agonists, cell-based qHTS assay with human liver microsomes (AID 1963577). Put shortly: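 p53RE-bla reporter cells were pre-incubated 5 h at 37 C, then treated with compounds plus human liver microsomes (0.5 mg/mL final) and NADPH (0.5 mg/mL final) for 16 h at 37 C. Beta-lactamase activity was read by LiveBLAzer fluorescence after 2 h at room temperature.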

The nature of test [7]: p53 small molecule agonists, cell-based qHTS assay with rat liver microsomes (AID 1963578). Put shortly:
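p53RE-bla cells were exposed to compounds together with rat liver microsomes (0.5 mg/mL final) and NADPH (0.5 mg/mL final) for 16 h at 37 C, then read by LiveBLAzer beta-lactamase fluorescence after 2 h at room temperature.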

Test [8] is described as follows: p53 small molecule agonists, cell-based qHTS assay with human liver microsomes: qHTS cell viability counter screen (AID 1963579). Note: nearly all actives have a fitted effect of over 45% in size. The method in brief: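 p53RE-bla cells (4,000/well) were pre-incubated 5 h at 37 C, then given compounds in DMSO plus human liver microsomes (0.5 mg/mL final) and NADPH (0.5 mg/mL final) for 16 h at 37 C. Viability was read by CellTiter-Glo luminescence.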

Test [9] in a line: p53 small molecule agonists, cell-based qHTS assay with rat liver microsomes: qHTS cell viability counter screen (AID 1963580). Note: nearly all actives have a fitted effect of over 45% in size. The method in brief:
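After the beta-lactamase ratio was read, CellTiter-Glo was added to the same wells and luminescence measured at 30 min; cells had been treated 16 h at 37 C with compounds, rat liver microsomes and NADPH (0.5 mg/mL final each).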

The nature of test [10]: p53 small molecule agonists, cell-based qHTS assay: qHTS cell viability counter screen (AID 1963581). Note: nearly all actives have a fitted effect of over 45% in size. Put shortly: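 ATP content measured by luminescence in HCT-116 p53RE-bla cells treated 16 h at 37 C, same wells as the reporter screen.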
Test [11] concerns the target 5-hydroxytryptamine receptor 2A (Homo sapiens) (UniProt P28223). Put plainly: 5-hydroxytryptamine receptor 2A (HTR2A) small molecule antagonists, cell-based qHTS assay (AID 1963586). Note: nearly all actives have a fitted effect of over 45% in size. Put shortly:
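CHO cells stably expressing human HTR2A were plated for 18 h at 37 C, then loaded with calcium dye for 1 h. Compounds were preincubated 5 min at room temperature before DOI (4 nM solution) was added. Kinetic fluorescence was read for 3 min.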

Test [12] has the same target. Put plainly: 5-hydroxytryptamine receptor 2A (HTR2A) small molecule agonists, cell-based qHTS assay (AID 1963587). Note: nearly all actives have a fitted effect of over 30% in size. The method in brief:
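CHO cells stably expressing human HTR2A, plated 18 h, loaded with calcium dye 1 h at 37 C. Agonist mode: compounds added and intracellular calcium fluorescence recorded kinetically for 2 min at 1 sec intervals.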

The target of test [13] is Muscarinic acetylcholine receptor M1 (Homo sapiens) (UniProt P11229). The test can be described thus: Cholinergic receptor muscarinic 1 (CHRM1) small molecule antagonists, cell-based qHTS assay (AID 1963588). Note: nearly all actives have a fitted effect of over 40% in size. The method in brief:
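Compounds were tested at 15 concentrations in three independent runs. Dye-loaded CHRM1-CHO cells were exposed 5 min at room temperature before stimulation by acetylcholine added at 50nM. Intracellular calcium was read kinetically on FDSS for 3 min.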

The target is the same in test [14]. Put plainly: Cholinergic receptor muscarinic 1 (CHRM1) small molecule agonists, cell-based qHTS assay (AID 1963589). Note: nearly all actives have a fitted effect of over 35% in size. Put shortly: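 Homogeneous fluorescence calcium flux, agonist mode. Human M1-expressing CHO cells; compound dosed at 15 concentrations, three independent runs; signal sampled every 1 sec.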
Test [15] in a line: cAMP Responsive Elements (CRE) small molecule agonists, cell-based qHTS assay (AID 1963590). Put shortly:
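HEK 293T cells stably bearing CRE-bla were plated at 2,000 cells per well and rested 18 h. Compounds, positive controls or DMSO were added for 3 h at 37 C. LiveBLAzer B/G substrate was then loaded for 2 h at room temperature.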

Test [16] can be described thus: cAMP Responsive Elements (CRE) small molecule antagonists, cell-based qHTS assay (AID 1963591; active = well fitted inhibition curve with a large enough effect in the signal ratio in the repeat runs, not every such curve was filed as active; the % refers to the signal ratio). Put shortly:
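First, CRE-bla HEK293T cells settled 18 h at 37 C. Next, compound and 0.25 uM final NKH477 were applied for 3 h. Last, LiveBLAzer B/G substrate was loaded for 2 h at room temperature.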

Test [17] has as its target Beta-2 adrenergic receptor (Homo sapiens) (UniProt P07550). Put plainly: Adrenergic beta2 receptor (ADRB2) small molecule antagonists, cell-based qHTS assay (AID 1963592). Note: series mostly up to about 92 µM; nearly all actives have a fitted effect of over 50% in size. Put shortly: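 Assay format: CHO-ADRB2 cells, 18-20hr seeding at 37C/5% CO2, then compound plus 1nM isoproterenol agonist mix for 0.5hr RT. Homogeneous time-resolved fluorescence cAMP detection after 1hr, expressed as 665/615 nm ratio.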

In test [18] the target is D(2) dopamine receptor (Homo sapiens) (UniProt P14416). The test can be described thus: Dopamine D2 receptor (DRD2) small molecule agonists, cell-based qHTS assay (AID 1963594). Note: nearly all actives have a fitted effect of over 35% in size. The method in brief:
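HEK293 cells stably expressing human DRD2, pre-treated with PDE inhibitor Ro20-1724 (0.1 mM final) and compound 10 min at room temperature, then stimulated with NKH477 (200nM […]) for 30 min. cAMP read by HTRF (665/620 nm).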

Test [19] shares this target. Put plainly: Dopamine D2 receptor (DRD2) small molecule antagonists, cell-based qHTS assay (AID 1963595; active = well fitted inhibition curve with a large enough effect in the signal ratio in the repeat runs, with a control signal flat; the % refers to the signal ratio). Put shortly: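 HEK293 cells stably expressing DRD2, preincubated with 0.1 mM Ro20-1724 and compounds 10 min, were stimulated with 200 nM NKH477 plus 12 nM quinpirole for 30 min at room temperature; cAMP measured by HTRF (665/620 nm).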
Test [20] is described as follows: p53 small molecule agonists, cell-based qHTS assay (AID 1963582; active = well fitted activation curve with a large enough effect in the signal ratio in the repeat runs, not every such curve was filed as active; the % refers to the signal ratio). The method in brief:
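16 h compound exposure (37 C) of p53 response element–bla cells, preceded by 5 h recovery at 37 C/5% CO2; read-out via LiveBLAzer B/G FRET substrate, 2 h RT, fluorescence intensity.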

Values joined by “and” are separate entries in the source; they are usually repeats but may differ in a detail not shown here. Equal entries are not always repeated. Results filed as inconclusive are left out. Active and inactive are the calls of the source. Unless noted, calls come from the whole dose curve.

Among the data in PubChem BioAssay (Tox21) are Potency values, retold here.

Sequence of D(2) dopamine receptor (Homo sapiens) (P14416 whole entry, looked up): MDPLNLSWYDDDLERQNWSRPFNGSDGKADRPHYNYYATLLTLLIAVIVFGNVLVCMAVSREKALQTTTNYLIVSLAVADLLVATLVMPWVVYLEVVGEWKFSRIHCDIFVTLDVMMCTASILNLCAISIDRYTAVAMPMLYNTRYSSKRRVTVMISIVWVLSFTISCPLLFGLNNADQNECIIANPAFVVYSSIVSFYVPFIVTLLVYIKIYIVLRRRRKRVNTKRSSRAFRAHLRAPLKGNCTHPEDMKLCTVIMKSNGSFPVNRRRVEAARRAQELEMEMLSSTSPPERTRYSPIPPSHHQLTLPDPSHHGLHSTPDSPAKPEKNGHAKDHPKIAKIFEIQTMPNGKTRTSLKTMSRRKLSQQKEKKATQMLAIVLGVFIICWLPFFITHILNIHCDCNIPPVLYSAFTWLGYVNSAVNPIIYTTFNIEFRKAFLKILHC
Sequence of 5-hydroxytryptamine receptor 2A (Homo sapiens) (P28223 whole entry, looked up): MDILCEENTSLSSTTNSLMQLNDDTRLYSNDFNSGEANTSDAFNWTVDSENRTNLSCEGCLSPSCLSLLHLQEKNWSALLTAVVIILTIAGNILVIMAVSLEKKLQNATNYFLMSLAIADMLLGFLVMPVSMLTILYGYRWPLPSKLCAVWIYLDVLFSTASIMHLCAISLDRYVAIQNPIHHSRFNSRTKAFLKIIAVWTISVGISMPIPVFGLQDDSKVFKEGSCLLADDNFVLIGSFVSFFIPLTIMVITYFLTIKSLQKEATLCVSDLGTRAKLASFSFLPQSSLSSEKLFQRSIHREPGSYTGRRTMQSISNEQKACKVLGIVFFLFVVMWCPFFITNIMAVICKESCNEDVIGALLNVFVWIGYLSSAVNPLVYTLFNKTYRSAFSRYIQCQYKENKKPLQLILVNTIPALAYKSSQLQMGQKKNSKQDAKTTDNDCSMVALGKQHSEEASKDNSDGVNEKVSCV
Sequence of Muscarinic acetylcholine receptor M1 (Homo sapiens) (P11229 whole entry, looked up): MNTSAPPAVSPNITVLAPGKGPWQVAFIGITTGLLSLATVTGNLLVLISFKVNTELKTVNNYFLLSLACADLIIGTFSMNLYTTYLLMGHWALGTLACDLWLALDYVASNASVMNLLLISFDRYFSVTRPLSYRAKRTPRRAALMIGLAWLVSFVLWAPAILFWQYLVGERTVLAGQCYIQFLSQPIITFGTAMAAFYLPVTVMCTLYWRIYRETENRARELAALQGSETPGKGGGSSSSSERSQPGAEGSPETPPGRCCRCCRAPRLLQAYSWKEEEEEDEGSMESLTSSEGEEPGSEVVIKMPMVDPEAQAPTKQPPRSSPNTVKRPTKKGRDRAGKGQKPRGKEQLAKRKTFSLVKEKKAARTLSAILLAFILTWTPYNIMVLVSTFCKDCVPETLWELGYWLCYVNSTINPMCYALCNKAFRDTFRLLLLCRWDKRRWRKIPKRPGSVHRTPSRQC
Sequence of Beta-2 adrenergic receptor (Homo sapiens) (P07550 whole entry, looked up): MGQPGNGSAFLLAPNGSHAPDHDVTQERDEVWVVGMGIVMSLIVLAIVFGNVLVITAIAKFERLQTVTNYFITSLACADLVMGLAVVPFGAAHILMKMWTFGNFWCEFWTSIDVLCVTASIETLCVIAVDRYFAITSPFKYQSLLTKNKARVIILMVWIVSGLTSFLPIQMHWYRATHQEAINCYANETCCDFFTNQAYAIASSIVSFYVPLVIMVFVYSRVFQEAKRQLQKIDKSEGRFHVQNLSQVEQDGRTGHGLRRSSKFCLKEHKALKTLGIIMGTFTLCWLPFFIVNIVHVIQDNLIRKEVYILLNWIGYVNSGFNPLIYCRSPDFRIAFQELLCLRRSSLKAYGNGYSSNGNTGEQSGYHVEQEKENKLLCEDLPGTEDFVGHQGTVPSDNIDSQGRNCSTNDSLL
Sequence of KiSS-1 receptor (Homo sapiens) (Q969F8 whole entry, looked up): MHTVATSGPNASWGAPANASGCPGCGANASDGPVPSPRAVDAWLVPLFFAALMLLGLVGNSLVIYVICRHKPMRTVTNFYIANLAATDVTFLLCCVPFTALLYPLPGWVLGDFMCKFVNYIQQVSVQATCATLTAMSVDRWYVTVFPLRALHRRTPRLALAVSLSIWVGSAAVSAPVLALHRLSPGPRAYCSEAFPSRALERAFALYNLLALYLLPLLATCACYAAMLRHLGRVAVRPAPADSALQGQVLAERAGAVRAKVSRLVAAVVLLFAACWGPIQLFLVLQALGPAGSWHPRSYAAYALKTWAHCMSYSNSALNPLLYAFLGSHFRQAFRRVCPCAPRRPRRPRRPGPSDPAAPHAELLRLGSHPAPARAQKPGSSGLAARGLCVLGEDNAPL

`CC(C)(C)C1CCC(O)CC1` (stereo not drawn): the Potency result in [1], in [2], in test [3], in test [4], in test [5] and in test [6] was “inactive” in each case. In addition, the Potency result in test [7], in [8], in test [9], in [10], in test [11] and in test [12] was “inactive” in each case. Further, the Potency result in test [13], in test [14], in test [15], in test [16], in test [17] and in test [18] was “inactive” in each case. Moreover, the Potency result in test [19] was “inactive”.

Regarding `CCCCCC(N)=O`, the Potency entry in [1], in [2], in [3], in [4], in [5] and in test [6] was “inactive” each time. The Potency entry in test [7], in test [8], in [9], in [10], in test [11] and in [12] was “inactive” in each case. The Potency result in test [13], in [14], in test [15], in [16], in test [18] and in [19] was “inactive” in each case.

Regarding `C=CC(=O)OCCOCCOCCOCCOC(=O)C=C`, the Potency is 61.4 µM (active) and 48.1 µM (active) in test [1]; 24.5 µM (active) and 27.1 µM (active) in test [2]. Moreover, the Potency result in [3], in test [4], in test [5], in [6], in test [7] and in test [8] was “inactive” each time. Further, the Potency entry in test [9], in test [20], in [11], in [12], in test [13] and in test [14] was “inactive” throughout. Moreover, the Potency result in [17], in test [18] and in [19] was “inactive” throughout.

Consider `O=C(c1ccc(O)cc1)c1ccc(O)cc1O`, for which the Potency entry in test [1], in [2], in test [3], in [4], in [5] and in test [6] was “inactive” each time. Besides, the Potency entry in test [7], in test [8], in test [9], in [10], in test [12] and in test [13] was “inactive” in each case. The Potency entry in [14], in test [16], in [17], in test [18] and in test [19] was “inactive” each time.

For the molecule `O=C(O)CCCCCCCCC(=O)O`, the Potency result in test [1], in test [2], in [3], in test [4], in test [5] and in [6] was “inactive” in each case. Besides, the Potency entry in [7], in test [8], in test [9], in test [10], in test [11] and in [12] was “inactive” each time. Besides, the Potency result in test [13], in [14], in test [15], in test [16], in [17] and in test [18] was “inactive” in each case. Moreover, the Potency entry in [19] was “inactive”.

`NC(=O)c1cnccn1`: the Potency result in test [1], in test [2], in test [3], in [4], in [5] and in [6] was “inactive” each time. Further, the Potency entry in test [7], in test [8], in [9], in test [10], in test [15] and in test [16] was “inactive” in each case. Also, the Potency entry in test [17] and in [18] was “inactive” each time.

Take `CCCCNC(=O)NS(=O)(=O)c1ccc(C)cc1`: the Potency entry in test [1], in [2], in test [3], in test [4], in test [5] and in test [6] was “inactive” in each case. Besides, the Potency result in test [7], in [8], in test [9], in test [10], in test [11] and in test [12] was “inactive” in each case. The Potency entry in test [13], in test [14], in [15], in test [16], in test [17] and in test [18] was “inactive” throughout. Besides, the Potency entry in test [19] is “inactive”.
